Shown are actives, neighbours in structure and some others; about 11% of the full set was active somewhere.
AMA1 RON2 block: disrupts binding of P. falciparum AMA1 to RON2; AlphaScreen AMA1-biotinylated RON2 peptide binding; Potency, µM (titrated, usually from 58.2 µM), for the others: at the top dose activity change, negative = inhibition, most hits filed as inhibitors; 360,000 tested, 0.2% active;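 further: 0% = vehicle wells and -100% = peptide control; nearly all actives have a fitted effect of over 45% in size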
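AMA1 (3D7) with his tag at 25 nM final met compounds first, then biotinylated RON2 peptide at 25 nM; detection used donor plus acceptor beads, 10 µg/mL apiece, read by AlphaScreen after 30 min at room temperature.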
Pf growth 96h: inhibits malaria parasite growth, 96 h | AID 504834 | 320,000 tested, 6.9% active | P. falciparum luciferase reporter growth, 96 h | Potency, µM (series often up to 28.7 µM), for the others: at the top dose activity change, negative = inhibition, most hits filed as inhibitors
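Erythrocytes infected with luciferase-expressing P. falciparum were dispensed at 2% hematocrit and 0.05% parasitemia (final), then incubated with compounds 96 hours at 37 C in 5% CO2. Luminescence after detection reagent addition reported growth.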
Pf growth 48h: inhibits P. falciparum growth in the first generation, 48 h; P. falciparum luciferase growth in erythrocytes, 48 h; Potency, µM (titrated, usually from 28.7 µM), for inactives: top-dose activity change, negative = inhibition, usual class: inhibitors; 310,000 tested, 5.9% active
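Erythrocytes infected with P. falciparum carrying an integrated firefly luciferase reporter (2% hematocrit, 0.1% parasitemia final) were exposed to compounds in RPMI 1640 with 0.5% Albumax at 37 C, 5% CO2. Growth inhibition was scored as reduced luminescence.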
HCV inhibitor: HCV inhibition; Huh7.5.1 HCVcc-Cre infection, luciferase reporter, 44 h; Potency, µM (highest dose often 41.8 µM), for the others: at the highest dose activity change, negative = inhibition, usual class: inhibitors; 340,000 tested, 3.4% active; AID 651820
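Compounds are dispensed onto cells plated 4 h earlier at 1,000 per well, with HCVcc-Cre virus (about 0.5 moi) added next. Following 44 h of culture, luminescent signal is measured for 15 sec after 15 min with substrate at room temperature.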
An asterisk follows results filed as active; ? = inconclusive; nt = no result shown; [ ] = another dose, or the depositor's remark. The call rests on the fitted dose curve; in most records, active means well fitted curve in the direction sought with a large enough effect; inconclusive means small, poorly fitted or top-dose-only effect, or another doubt; inactive means no such curve, though single readings can be large; an effect the other way counts as inactive or inconclusive. Unless noted, on the % scale 0 is the no-effect control and ±100 the full control effect; potency means the concentration at half of the fitted maximal effect.

SMILES | AMA1 RON2 block | Pf growth 96h | Pf growth 48h | HCV inhibitor
Cn1cnc(S(=O)(=O)Nc2ccccc2C(=O)NCC2CC2)c1 | -14.5% | 38.7% | 4.65µM* | 14.4%
COc1ccc(C)cc1NC(=O)NNC(=O)c1ccoc1C | 9.2% | -54.7% | 72.1% | 18.4%
COc1ccc2[nH]c(=O)c(CN(C(=O)C(C)C)c3ccccc3OC)cc2c1 | -5.7% | -23.1% | -39.1% | 11.8%
CCCCCN(C(=O)CCC(=O)OCC(=O)c1ccc(C(C)CC)cc1)c1c(N)n(CCCC)c(=O)[nH]c1=O (centres undefined) | -4.7% | ? | 10.4µM* | ?
Cc1cc(C)nc(N2CCCC(C(=O)Nc3nnc(C(C)(C)C)s3)C2)n1 (centres undefined) | 7.3% | -27.7% | 13.3% | ?
COc1ccc(CNC(=O)CN2CCN(c3ccccc3)CC2)cc1 | -0.7% | 18.7% | -17.2% | 1.9%
CCCC(=O)Nc1ccc(S(=O)(=O)N2CCCC2)cc1 | 0.0% | nt | 24.4% | 8.7%
COc1ccc(N2CCN(CCCN)CC2)cc1 | -22.5% | nt | nt | 10µM*
O=C(Cc1ccccc1)Nc1ccccc1N1CCN(c2ccccc2)CC1 | -7.9% | nt | 9.28µM* | 0.2%
O=C(Nc1cccc(S(=O)(=O)NCc2ccco2)c1)c1cc(-c2ccc(F)cc2)nc2ccccc12 | -15.0% | 11.7µM* | -23.3% | ?
COc1cccc(/C=N/N2CCN(Cc3ccccc3)CC2)c1O | ? | 7.38µM* | 9.8% | 3.1%
O=C(c1ccc2ncsc2c1)N1CCN(c2nc3ccccc3s2)CC1 | 19.8% | 0.0% | -14.7% | 5.62µM*
CNC1C(OC2C(O[C@@H]3C(O)C(O)[C@@H](N=C(N)N)C(O)C3N=C(N)N)OC(C)[C@@]2(O)CO)OC(CO)C(O)C1O (some centres undefined) | nt | 5.4% | 4.2% | nt
O=C(Nc1ccccc1)c1cccc(S(=O)(=O)NCc2ccco2)c1 | 6.8% | 55.1% | -7.8% | ?
CC(=O)N/C(=N/c1nc(C)cc(C)n1)Nc1cc(C)cc(C)c1 | -4.6% | ? | nt | 14.9%
Fc1ccc(Nc2ncnc3sc4c(c23)CCC4)cc1 | 8.6% | 73.4% | 1.2% | 3.16µM*
O=C(COc1ccc(Cl)cc1)NCc1nnc(SCC(=O)NC2CCCC2)o1 | 18.0% | 4.15µM* | ? | 1.0%
Cc1cc(C)cc(N(C(=O)c2snc(C(N)=O)c2N)C(C(=O)NCC2CCCO2)c2ccc(C)o2)c1 (centres undefined) | -11.8% | ? | ? | ?
COc1ccccc1CN(C)CC(=O)Nc1cccc(S(=O)(=O)N2CCCCC2)c1 | 9.9% | ? | 11.7µM* | ?
Cc1cccc(NC(=O)CN(C)C(C)C(=O)Nc2ccc(S(=O)(=O)N3CCCC3)cc2)c1C (centres undefined) | 33.5% | ? | 13.1µM* | ?
CN(C)c1ccc2c(c1)C(=NO)c1ccccc1-2 | 25.1µM* | nt | nt | ?
CCCCc1nnc(NC(=O)C2CC(=O)N(Cc3ccccc3)C2)s1 (centres undefined) | -3.1% | 10.4µM* | ? | -10.0%
CCC1CN(S(=O)(=O)c2cc(-c3cc(C)no3)ccc2OC)c2cc(C)ccc2O1 (centres undefined) | -12.2% | ? | 10.4µM* | ?
O=C(O)/C=C/c1cn(-c2ccccc2)nc1-c1ccccc1 | 8.3% | 5.86µM* | 15.6% | 12.5%
CC(=O)c1ccc(OCc2cc(C(=O)N3CCCCCCC3)no2)cc1 | -2.8% | 13.1µM* | -9.9% | -20.7%
SMILES | AMA1 RON2 block | Pf growth 96h | Pf growth 48h | HCV inhibitor
C/C(=C/CCC(C)(O)C1CC[C@@]2(C)[C@@H]3CC=C4[C@@H](CC[C@H](O[C@H]5O[C@@H](CO)[C@H](O)[C@@H](O)[C@@H]5O)C4(C)C)[C@]3(C)C(=O)C[C@]12C)CO[C@@H]1O[C@H](CO)[C@@H](O)[C@H](O)[C@H]1O (some centres undefined) | 6.2% | nt | nt | 2.4%
COc1ccc(C(=O)N2c3ccc(F)cc3CCC2C)cc1OC (centres undefined) | -12.3% | nt | ? | -19.9%
CN(Cc1cccc(Cl)c1Cl)c1ccc(S(=O)(=O)N2CCCCC2)cc1[N+](=O)[O-] | ? | ? | -18.5% | 11.2µM*
CCc1ccc(-c2cc(C)no2)cc1S(=O)(=O)N1CCN(c2ccccc2F)CC1 | -6.0% | -29.0% | ? | ?
CCOC(=O)CCC(=O)Nc1ccc(S(=O)(=O)N2CCCCC2)cc1 | -11.3% | 5.22µM* | -2.8% | 1.2%
O=C(CSc1nc2cc(C(F)(F)F)ccc2n1Cc1ccccc1)NC1CCS(=O)(=O)C1 (centres undefined) | 5.7%[2.32 µM] | 11.7µM* | ? | 0.9%
COc1c(C=O)c2c(c(OC)c1OC)-c1ccc(OC)c(=O)cc1C(NC(C)=O)CC2 (centres undefined) | 0.5% | nt | nt | -0.5%
CN(C(=O)c1cccc(NC(=O)Cc2ccc(NC(=O)C3CCN(S(=O)(=O)c4cccc([N+](=O)[O-])c4)CC3)cc2)c1)C1CCC1 | -6.5% | nt | nt | ?
CCCC(=O)N(c1ccc(OCC)cc1)S(=O)(=O)c1ccc2c3c(cccc13)C(=O)N2C | 30.4% | ? | ? | ?
CCOc1ccc(S(=O)(=O)N2CCOCC2)cc1NC(=O)CSCc1ccc(C)cc1 | -3.9% | ? | 9.28µM* | ?
COc1ccc(S(=O)(=O)NCc2ccco2)cc1-c1nnc2c3ccccc3c(C)nn12 | 2.1% | ? | 11.7µM* | -1.8%
O=C(NCC(c1ccco1)N1CCc2ccccc2C1)C(=O)Nc1ccc(F)cc1F (centres undefined) | 31.8% | ? | ? | -28.2%
CN(C)c1ccc(Nc2ccc([N+](=O)[O-])cn2)cc1 | -6.2% | -29.4% | 150.6% | 5.3%
Cc1nc(N2CCN(c3ccccn3)CC2)c2c(C)c(C(=O)Nc3ccc(F)cc3Cl)sc2n1 | 4.9% | 14.1% | ? | ?
N#Cc1c(NC(=O)COC(=O)c2ccc(S(=O)(=O)N3CCCC3)cc2)sc2c1CCCCC2 | 11.5% | 27.6% | 5.4% | ?
COc1cc(OC)cc(N(C(=O)c2snc(C(N)=O)c2N)C(C(=O)NCC2CCCO2)c2ccc(C)o2)c1 (centres undefined) | nt | 35.7% | 4.65µM* | nt
COCCNc1c(-c2ccc(O)cc2)nc2ccc(Cl)cn12 | -0.5% | -14.2% | 3.8% | ?
CC(=O)N/N=C/c1ccc(OCCOc2ccc(Br)cc2)cc1 | 7.8% | 4.7% | ? | 21.6%
COc1ccc(NC(=O)Nc2cccc3c2O[C@H](CN(C)S(C)(=O)=O)[C@@H](C)CN([C@H](C)CO)C3=O)cc1 | 4.6% | nt | nt | 15.9%
CCCn1c(SCC(=O)c2cc(C)n(-c3cc(C)on3)c2C)n[nH]c1=O | 10.9% | -27.2% | ? | ?
O=C(CN1CCCCC1)Nc1cccc(Br)c1 | 12.4% | ? | 17.2% | 14.1%
COC(=O)Cn1c(CCC(=O)O)ccc1-c1ccccc1 | -7.4% | 8.28µM* | nt | 18.6%
COc1ccc(N2CCN(CCNC(=O)Nc3ccc(Cl)cc3)CC2)cc1 | -11.6% | ? | nt | ?
CCOC(=O)CCCc1ccc(/C(C)=N/NC(N)=S)cc1 | 35.8% | ? | ? | ?
C[C@H]1[C@H](C)CC[C@]2(C(=O)O)CC[C@]3(C)C(=CC[C@@H]4[C@@]5(C)C[C@@H](O)[C@H](O)C(C)(C)[C@@H]5CC[C@]43C)[C@H]12 | 2.3% | -0.9% | 3.6% | 0.1%[8.37 µM]

Screening results: PubChem BioAssay, National Center for Advancing Translational Sciences (NCATS)
